Assay outcomes as filed in PubChem BioAssay.
AmpC no deterg – inhibitors of E. coli AmpC beta-lactamase without detergent; P00811; Potency, µM (titrated, usually from 57.1 µM), without a hit: at the top dose activity change, negative = inhibition, most hits filed as inhibitors; AmpC nitrocefin hydrolysis, absorbance 480 nm, 0.0001% Triton; 0.52% of 330,000 active;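 also: plate controls were no compound for no effect and no enzyme for full effect; nearly all actives have a fitted effect of over 20% in size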
Target sequence (P00811 whole entry, looked up): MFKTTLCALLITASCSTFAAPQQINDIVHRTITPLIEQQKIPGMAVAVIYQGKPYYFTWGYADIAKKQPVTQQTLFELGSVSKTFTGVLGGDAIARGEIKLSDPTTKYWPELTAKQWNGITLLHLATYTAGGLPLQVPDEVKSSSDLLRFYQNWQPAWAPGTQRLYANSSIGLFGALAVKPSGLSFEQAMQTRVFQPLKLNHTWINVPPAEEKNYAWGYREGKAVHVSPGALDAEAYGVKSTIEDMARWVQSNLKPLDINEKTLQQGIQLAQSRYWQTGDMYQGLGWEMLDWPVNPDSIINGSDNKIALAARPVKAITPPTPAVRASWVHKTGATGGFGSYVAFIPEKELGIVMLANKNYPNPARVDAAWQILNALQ
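AmpC (5.3 nM in the dispensed reagent) in 20 mM phosphate pH 7.0 with 0.01% (detergent screen) or 0.0001% Triton X-100 was preincubated with compounds for 15 min at room temperature. Nitrocefin was then added from an 800 uM solution, and hydrolysis was followed at 480 nm.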
Giardia FBPA inh-1 – blocks Giardia fructose-bisphosphate aldolase activity | A8B2U2 | purified Giardia FBPA | Potency, µM (highest dose often 59.6 µM), for the others: top-dose activity, negative = inhibition, hits mostly inhibitors | 0.71% of 290,000 active; also: nearly all actives have a fitted effect of over 55% in size
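40 nM FBPA preincubated 10 min at RT with compound (up to 57.5 uM final), then substrate plus GAPDH/TPI/NAD/arsenate coupling and diaphorase/resazurin added. Fluorescence read after 20 min at RT, 525/598 nm.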
AmpC detergent – inhibitors of E. coli AmpC beta-lactamase with detergent. P00811. AmpC hydrolysis of nitrocefin, absorbance 480 nm, 0.01% Triton. Potency, µM (highest dose often 114 µM), without a hit: top-dose activity change, negative = inhibition, most hits filed as inhibitors. 0.041% of 370,000 active. AID 485294;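 also: 0% = no-compound wells and -100% = no-enzyme wells; nearly all actives have a fitted effect of over 25% in size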
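AmpC (5.3 nM in the dispensed reagent) in 20 mM phosphate pH 7.0 with 0.01% (detergent screen) or 0.0001% Triton X-100 was preincubated with compounds for 15 min at room temperature. Nitrocefin was then added from an 800 uM solution, and hydrolysis was followed at 480 nm.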
Sm TGR block – S. mansoni TGR enzyme inhibition | Q962Y6 | purified TGR, DTNB reduction, TNB absorbance 405 nm | Potency, µM (doses to about 114 µM), without a hit: at the top dose activity change, negative = inhibition, usual class: inhibitors | 3% of 360,000 active; also: nearly all actives have a fitted effect of over 60% in size
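TGR 20 nM + NADPH 100 uM (dispensed conc.), cpd preinc 15 min RT; start with NADPH (500 uM addition) then DTNB (15 mM addition). Kinetic TNB absorbance, 405 nm filter. Four-parameter Hill fit across titration.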
RE007 growth inh – less growth of the S. pombe RE007 Vpr strain; 0.21% of 360,000 active; Potency, µM (highest dose often 92.2 µM), for the others: top-dose activity change, negative = less growth, hits mostly inhibitors; S. pombe RE007 Vpr strain, BacTiter-Glo ATP luminescence, 24 h; active = well fitted falling curve with a large enough effect; inconclusive = small, poorly fitted or top-dose-only effect; inactive = no such curve, though single readings can be large or run the other way; also: nearly all actives have a fitted effect of over 50% in size
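Fission yeast RE007 carrying one integrated HIV-1 vpr copy, seeded at OD 0.01 in PMG+AL medium with 23 nL pinned compound. Grown 24 h at 30 degrees; viability read by BacTiter-Glo luminescence after 5 min.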
Giardia growth – inhibitors of Giardia lamblia growth; Giardia lamblia trophozoite growth inhibition; shares compounds with Giardia FBPA inh-1; Potency, µM (series often up to 57.5 µM), for the others: top-dose activity change, negative = inhibition, usual class: inhibitors; 5% of 1,500 active;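 also: trophozoites exposed to compound for 48 h at 37 °C; nearly all actives have a fitted effect of over 70% in size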
Mammal cell tox – mammalian cytotoxicity of Giardia aldolase inhibitor hits; Potency, µM (top dose mostly 57.5 µM), without a hit: at the top dose viability change, negative = toxicity, actives largely listed as inhibitors; shares compounds with Giardia FBPA inh-1; mammalian cell viability counter-screen, qHTS; 4% of 1,500 active;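 also: Chinese hamster ovary cells used as mammalian cytotoxicity surrogate; viability measured as cellular ATP by luminescence; compound exposure lasted 48 h before reading; nearly all actives have a fitted effect of over 60% in size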
Giardia FBPA inh-2 – confirmation of Giardia fructose-bisphosphate aldolase inhibitors | shares compounds with Giardia FBPA inh-1 | purified Giardia aldolase enzyme activity, qHTS | Potency, µM (top dose mostly 57.5 µM), for inactives: top-dose activity change, negative = inhibition, hits mostly inhibitors | 5% of 1,500 active; also: nearly all actives have a fitted effect of over 45% in size
Rabbit FBPA inh – rabbit FBP aldolase inhibition by Giardia aldolase hits. shares compounds with Giardia FBPA inh-1. Rabbit muscle FBPA enzyme inhibition, selectivity counter-screen. Potency, µM (highest dose often 57.5 µM), without a hit: at the highest dose activity, negative = inhibition, hits mostly inhibitors. 4% of 1,500 active. AID 2794; also: nearly all actives have a fitted effect of over 60% in size
Target sequence (P00883 whole entry, looked up): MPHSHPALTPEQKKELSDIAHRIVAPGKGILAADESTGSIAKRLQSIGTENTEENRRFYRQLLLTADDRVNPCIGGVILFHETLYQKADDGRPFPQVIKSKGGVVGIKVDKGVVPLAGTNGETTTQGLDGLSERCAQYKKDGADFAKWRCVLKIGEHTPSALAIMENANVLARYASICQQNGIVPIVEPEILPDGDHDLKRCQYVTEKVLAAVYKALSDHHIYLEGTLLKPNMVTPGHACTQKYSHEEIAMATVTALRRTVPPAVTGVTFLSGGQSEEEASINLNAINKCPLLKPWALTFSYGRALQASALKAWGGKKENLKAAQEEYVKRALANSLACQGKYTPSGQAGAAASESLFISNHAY
GAPDH counter – GAPDH inhibition flagged for Giardia aldolase hits. shares compounds with Giardia FBPA inh-1. GAPDH coupling enzyme counterscreen, biochemical, qHTS. Potency, µM (top dose mostly 57.5 µM), inactives show top-dose activity change, negative = inhibition, hits mostly inhibitors. 6% of 1,500 active; also: nearly all actives have a fitted effect of over 55% in size
An asterisk follows results filed as active; ? = inconclusive; · = no result shown; [ ] = another dose, or the depositor's remark. This is a sample that favours compounds with a hit; in the whole collection about 3.4% have one here. Unless noted, calls follow the shape of the dose curve; as a rule, active = well fitted curve in the direction sought with a large enough effect; inconclusive = small, poorly fitted or top-dose-only effect, or another doubt; inactive = no such curve, though single readings can be large; an effect the other way counts as inactive or inconclusive. Unless noted, % is scaled to controls: 0 for no effect and ±100 for the full control effect; potency is read from the fitted curve at half-maximal effect.

SMILES	AmpC no deterg	Giardia FBPA inh-1	AmpC detergent	Sm TGR block	RE007 growth inh	Giardia growth	Mammal cell tox	Giardia FBPA inh-2	Rabbit FBPA inh	GAPDH counter
Cc1ccc(C(=O)N/C(=C/c2ccco2)C(=O)N2CCCCC2)cc1	-1%	-4%	5%	?	-8%	·	·	·	·	·
c1cc(-c2nnn(CCOCCn3nnc(-c4ccncc4)n3)n2)ccn1	-10%	20%	-8%	3%	1%	·	·	·	·	·
O=C(COc1ccc(Cl)cc1)NCCc1ccccn1	-10%	3%	-10%	-3%	-10%	·	·	·	·	·
N#CC1=C(N)Oc2cc(O)c(Cl)cc2C1c1cccnc1 (centres undefined)	-28%	-21%	-2%	32µM*	16%	·	·	·	·	·
CCC1(C)Cc2c(C#N)c(N)n(-c3ccccc3)c(=S)c2CO1 (centres undefined)	-11%	1%	-1%	7%	1%	·	·	·	·	·
CC(=O)Nc1ccc(-c2sc(Nc3cccc4ccccc34)n[n+]2-c2ccccc2)cc1	1%	16µM*	-13%	-3%	-4%	32%	6%	7%	3%	13%
CCN(CC)C(=S)SCC(=O)Nc1cccc(C(F)(F)F)c1	·	·	·	·	3%	·	·	·	·	·
COC(=O)Cn1cnc2c(cnn2-c2ccc(OC)cc2)c1=O	-5%	13%	3%	-18%	-5%	·	·	·	·	·
Cc1ccc(CNC(=O)c2cnc(N3CCCCC3)c3ccccc23)cc1	·	·	0%	3%	·	·	·	·	·	·
Oc1ccc2[nH]cnc2c1CN1CCCCC1	-16%	-12%	5%	-12%	16%	·	·	·	·	·
O=C(NCCc1cccnc1)C1CCC(=O)N(Cc2cccc(C(F)(F)F)c2)C1 (centres undefined)	53%	-4%	0%	5%	-22%	·	·	·	·	·
COC(=O)c1cnc(NNS(=O)(=O)c2ccc(Cl)cc2)nc1C(F)(F)F	-10%	16µM*	-3%	20%	2%	-3%	-7%	-6%	2%	4%
O=C(Oc1c(CN2CCOCC2)cc(Cl)c2cccnc12)c1ccccc1F	-5%	16µM*	7%	1%	?	7.9µM*	7.9µM*	?	?	-27%
O=C1CCCC(=O)N1c1ccc(O)cc1	-24%	1%	-2%	0%[57.1 µM]	11%	·	·	·	·	·
O=C(CSc1nnc(NC2CCCCC2)s1)Nc1ccc2c(c1)C(=O)c1ccccc1C2=O	-37%	-8%	-3%	·	-4%	·	·	·	·	·
Nn1c(SCC(=O)Nc2cccc(C(F)(F)F)c2)nncc1=O	-18%	25µM*	-3%	4%	7%	-9%[10.4 µM]	-8%	-4%	-7%	0%
Cc1ccccc1NC(=S)NNC(=O)c1ccco1	-22%	7.9µM*	2%	-2%	5%	?	-9%	6%	-1%	2%
O=C(NC(=S)N(CCO)Cc1ccccc1)c1cc(Br)ccc1Cl	-34%	16µM*	1%	0%	18%	12%[10.4 µM]	4%	10%	11%	17%
CCOC(=O)c1cc(S(=O)(=O)N2CCN(c3cccc(OC)c3)CC2)[nH]n1	·	·	-1%	-6%	·	·	·	·	·	·
CCOC(=O)c1c(NC(=O)c2nc(S(C)(=O)=O)ncc2Cl)sc(C(C)=O)c1C	·	·	2%	2.2µM*	·	·	·	·	·	·
COc1ccc(CN2CCN(C(C)C(=O)N(C)Cc3cccc(F)c3)CC2)cc1OC (centres undefined)	46%	16µM*	-4%	2%	-29%	?	3%	6%	6%	9%
CC(=O)CCc1oc2ccccc2c1-c1ccccc1	-6%	9%	-1%	-26%	-18%	·	·	·	·	·
Cc1ccc2nc(C(F)C(F)(F)F)[nH]c2c1 (centres undefined)	-19%	5%	4%	-9%	3%	·	·	·	·	·
CC1(c2ccc([N+](=O)[O-])cc2)Nc2ccccc2S1 (centres undefined)	-38%	-7%	2%	0%	40µM*	·	·	·	·	·
CCOC(=O)c1sc2nc(CSc3ccccc3)nc(N3CCCN(C)CC3)c2c1C	204%	20µM*	-6%	-32%	-3%	-18%	-17%	4%	-1%	6%
SMILES	AmpC no deterg	Giardia FBPA inh-1	AmpC detergent	Sm TGR block	RE007 growth inh	Giardia growth	Mammal cell tox	Giardia FBPA inh-2	Rabbit FBPA inh	GAPDH counter
COCCNC(=O)CN(C(=O)Cn1nnc2ccccc21)c1cc(C)cc(C)c1	10%	-3%	-6%	-3%	-8%	·	·	·	·	·
COc1ccc(/C=N/NC2=NS(=O)(=O)c3ccccc32)cc1	-15%	4.5µM*	3%	-2%	6%	-7%[10.4 µM]	5%	9%	16%	6%
COc1ccc(C(=O)CSc2nnc(-c3ccco3)c(-c3ccco3)n2)cc1	-55%	?	9%	·	8%	·	·	·	·	·
Cc1nnc(NC(=O)CN2CCN(Cc3ccc(F)cc3Cl)CC2)s1	-8%	3.2µM*	-11%	3%	-6%	23%	-11%	6%	6%	17%
O=C(NC1CCC(O)CC1)c1cc(Cl)c2c(c1)OCCO2 (centres undefined)	-37%	·	·	·	-6%	·	·	·	·	·
CC(=O)NC(Nc1nc2c(s1)CCCC2)(C(F)(F)F)C(F)(F)F	-7%	-9%	-14%	-4%	-14%	·	·	·	·	·
CCOc1ccc2[nH]c(S(=O)(=O)CC)nc2c1Cl	·	3.5µM*	-1%	0%	4%	-18%[38.3 µM]	1%	-11%	-3%	1%
O=C(Nc1ccc(F)cc1F)C1CCN(S(=O)(=O)c2cccnc2)CC1	-7%	-2%	2%	-29%	4%	·	·	·	·	·
O=C(CCCN1C(=O)/C(=C/c2ccco2)SC1=S)Nc1cccc(C(=O)O)c1	-24%	16µM*	3%	-6%	2%	9%[10.4 µM]	20%	-7%	-2%	9%
O=C1C=C(O)c2cccc(O)c2C1=O	-47%	5.6µM*	-6%	?	?	3%[10.4 µM]	19%	?	-21%	?
